From PubChem
Hits are enriched below; roughly 1.4% of the tested compounds scored in any of these assays.
Bcl-xL primary: inhibitors of human Bcl-xL, primary screen, biochemical, fluorescence polarization, HTS; Bcl-2-like protein 1 (Homo sapiens), Q07817; GST-Bcl-xL / FITC-Bim BH3 peptide fluorescence polarization; inhibition, % at 10.9 µM; hit rate 0.7% among 320,000;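 active = inhibition above the mean of all tested compounds plus 3 SD, cutoff set per campaign, cut at about 30% in these data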;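 note: inhibitors lower millipolarization by displacing the labeled peptide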
MCL1 BIM primary: inhibitors of MCL1 binding to BIM-BH3, primary screen, biochemical, fluorescence polarization; inhibition, % at 10.9 µM; hit rate 0.68% among 320,000; GST-MCL1 / FITC-Bim-BH3 fluorescence polarization; Induced myeloid leukemia cell differentiation protein Mcl-1 (Homo sapiens), Q07820;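 active = inhibition above the mean inhibition of all tested compounds plus 3 SD, set per campaign, cut at about 40% in these data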;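 note: higher means more loss of mP so more displacement of Bim peptide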
eLon inh: inhibitors of E. coli Lon protease, primary screen, biochemical, fluorescence polarization | inhibition, % at 7.94 µM | purified E. coli Lon protease | AID 602123, 2011 | P0A9M0 | hit rate 0.42% among 360,000; in the data active = inhibition above about 13%, passing the limit was not always enough
GLD-1 RNA inh: GLD-1/TGE RNA complex disruptors, primary screen, biochemical, fluorescence polarization; hit rate 0.44% among 320,000; inhibition, % at 5.96 µM; purified GLD-1 + fluorescein TGE RNA; AID 2280, 2010;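 active = percent inhibition above a per-plate cutoff, the plate mean of test compounds plus 3 SD, cut at about 30% in these data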
MEX-5 binding: MEX-5 zinc finger RNA-binding disruptors – biochemical, C. elegans, fluorescence polarization, MLPCN library, primary screen; Zinc finger protein mex-5 (Caenorhabditis elegans), Q9XUB2; MEX-5/FITC-TCR2 RNA binding; hits give low values; activity score (negative = inhibition of binding), % at 10 µM; hit rate 0.38% among 300,000; AID 1832, 2009;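 active = inhibition past about -25% in most replicates, and total fluorescence under double the plate's negative control median, limit read from the data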
Target sequence (Q9XUB2 whole entry, looked up): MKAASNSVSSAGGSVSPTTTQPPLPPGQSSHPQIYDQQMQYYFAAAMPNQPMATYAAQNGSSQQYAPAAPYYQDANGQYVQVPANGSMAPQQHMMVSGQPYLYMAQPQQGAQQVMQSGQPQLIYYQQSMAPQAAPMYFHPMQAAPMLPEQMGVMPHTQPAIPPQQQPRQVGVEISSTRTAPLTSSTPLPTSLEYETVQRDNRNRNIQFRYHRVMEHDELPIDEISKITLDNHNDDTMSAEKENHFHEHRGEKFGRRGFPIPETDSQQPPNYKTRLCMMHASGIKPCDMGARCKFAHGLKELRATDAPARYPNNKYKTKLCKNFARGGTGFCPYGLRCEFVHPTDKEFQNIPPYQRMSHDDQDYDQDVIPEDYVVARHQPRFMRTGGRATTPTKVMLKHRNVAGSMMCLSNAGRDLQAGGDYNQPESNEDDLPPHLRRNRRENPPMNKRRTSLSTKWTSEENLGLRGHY
GLD-1 TGE cf: GLD-1/TGE RNA binding inhibitors, retest, confirmation, biochemical, fluorescence polarization, triplicate; AID 2459, 2010; inhibition, % at 5.96 µM; shares compounds with GLD-1 RNA inh; GLD-1/FL-TGE RNA fluorescence polarization; hit rate 10% among 550;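 active = average inhibition across triplicates above the hit cutoff set in the primary screen, cut at about 32% in these data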
Hits are given with their value; n = inactive; x = no result shown.

SMILES | Bcl-xL primary | MCL1 BIM primary | eLon inh | GLD-1 RNA inh | MEX-5 binding | GLD-1 TGE cf
O=C(CSc1ccc(-c2ccco2)nn1)NCc1ccccc1Cl | 41.7 | 40.9 | n | 34.2 | n | n
COc1cccc(-c2ncc3ccccc3c2COC(=O)CCCC(=O)O)c1 | n | n | n | n | x | x
Cc1cc2cc(CNC(=O)c3ccc(Br)o3)ccc2n1C | n | n | n | 38.3 | n | n
O=S(=O)(c1cccs1)N1CN(Cc2ccc(Cl)cc2)c2nc3ccccc3nc21 | n | n | n | n | x | x
COc1ccc(C)cc1C1=CC(=O)C[C@H](c2ccc(F)cc2)C1 | n | n | n | 34.2 | x | n
Cc1ccc(NC(=O)c2oc3ccccc3c2NC(=O)C2CCCO2)cc1C (configuration not stated) | n | n | n | n | n | x
COc1ccc(C(=O)NC(=S)Nc2ccc(CN3CCOCC3)cc2)cc1 | n | n | n | 63.5 | n | n
CCOC(=O)C1=C(Cc2ccc(Cl)cc2)C(=O)c2ccccc2C1=O | n | n | n | 33.2 | n | n
C=CCN(c1ccccc1)S(=O)(=O)c1cc2c(cc1C)NC(=O)CO2 | n | n | n | n | n | x
COc1ccc(NC(=O)c2oc3ccccc3c2NC(=O)C2CCCO2)cc1OC (configuration not stated) | n | n | n | 70.3 | n | n
N#CC1=C(N)C2=CCCC[C@H]2[C@H](c2ccc(Br)cc2)C1(C#N)C#N | 39.8 | n | n | 36.7 | x | n
CC(=O)Nc1ccccc1OCC(=O)NCCc1ccc(Cl)cc1Cl | n | n | n | n | n | x
CCn1nc(C)c(C2C(C#N)=C(N)OC3=C2C(=O)CCC3)c1C (configuration not stated) | n | n | n | n | n | x
CCOc1ccc(-c2noc(-c3cccnc3)n2)cc1OCC | n | n | n | 102.5 | x | n
CCN1C=C(Cc2ccc(F)cc2)C2=C(C1)C(c1ccc(F)cc1)C(C#N)=C(N)O2 (configuration not stated) | n | n | n | 41.1 | n | n
O=C(Nc1ccc2nc(-c3ccco3)c(-c3ccco3)nc2c1)N1CCCCCC1 | 105.1 | 117.6 | x | 40.7 | n | n
CCOC(=O)c1c(-c2ccccc2)oc2cc(CN(C)C)c(O)c(CN(C)C)c12 | 35.0 | 48.9 | n | 37.2 | n | n
CC(=O)Nc1ccc(C(=O)OCC(=O)N2CCC(Cc3ccccc3)CC2)cc1 | n | n | n | n | x | x
O=C1CS/C(=C\[N+](=O)[O-])N1c1ccccc1 | n | n | n | 35.3 | -44.8 | 56.0
Nc1ccc(-c2cnc3ccccc3n2)cc1 | n | n | n | n | n | x
COc1ccc2[nH]cc(CCNC(=O)c3ccccc3Cl)c2c1 | 46.9 | 51.6 | n | 32.8 | n | n
COc1ccc(CNC(=O)Nc2cccc(Cl)c2)cc1 | x | x | n | x | x | x
COc1cccc(NC(=O)C2(C)CCCN(C(C)C)C2)c1 (configuration not stated) | x | x | n | x | x | x
CCc1ccc(NC(=O)C2CCCN(S(=O)(=O)c3cnc[nH]3)C2)cc1 (configuration not stated) | n | n | n | 61.4 | n | n
CC(=O)c1c(-c2ccccc2)c2cc(Cl)ccc2n(C)c1=O | n | n | n | n | n | x
SMILES | Bcl-xL primary | MCL1 BIM primary | eLon inh | GLD-1 RNA inh | MEX-5 binding | GLD-1 TGE cf
CC(C)N(Cc1nccn1C)C(=O)CC1C(=O)NCCN1Cc1ccc(F)c(F)c1 (configuration not stated) | n | n | n | 37.6 | n | n
CCOc1ccc(S(=O)(=O)Nc2nc3ccc(OC)cc3s2)cc1 | n | n | n | 39.3 | n | n
Cc1cc2cc(CNC(=O)C3CCCC3)ccc2n1C | n | n | n | 37.3 | n | n
CC1OC(c2ccccc2)OC2COC(c3ccccc3)OC12 (configuration not stated) | x | x | n | x | x | x
O=C(NCc1nc2ccccc2[nH]1)C1=C[C@@H](C2CCCCC2)C[C@@H](OCCCCO)O1 | n | n | n | 85.4 | n | n
COc1cccc(-c2nnc(NC(=O)C(C)C)o2)c1 | 47.5 | 50.0 | n | 37.2 | n | n
